Screens as filed in PubChem.
Only some compounds are listed: those with a hit (about 19% of all), similar ones and a draw of the others.
HT1080 IDH1KD tx: qHTS for induction of synthetic lethality in tumor cells producing 2HG: qHTS for the HT-1080-IDH1KD cell line | HT-1080 IDH1 knockdown viability, ATP luminescence, 48 h | Potency, µM (highest dose often 46.1 µM), usual class: cytotoxic | 2% of 360,000 active | AID 686971, 2013
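HT-1080-IDH1KD cells (IDH1 knocked down), 750/well in RPMI with 5% FBS, treated with compound 48 h at 37 degrees C. Viability by CellTiter-Glo luminescence, normalised to DMSO and no-cell wells; concentration-response curves classed.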
HT1080NT lethal: qHTS for induction of synthetic lethality in tumor cells producing 2HG: qHTS for the HT-1080-NT fibrosarcoma cell line. HT-1080-NT fibrosarcoma viability, CellTiter-Glo ATP luminescence, 48 h. Potency, µM (highest dose often 46.1 µM), hits mostly cytotoxic. 1.6% of 360,000 active. AID 686970, 2013;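 note: NT is the 2HG producing partner of a matched IDH1 knockdown line; nearly all actives have a fitted effect of over 55% in size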
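Read-out is CellTiter-Glo luminescence after 10 minutes at room temperature, following 48 hours' compound treatment of HT-1080-NT cells (750 cells/well, RPMI, 5% FBS, 37 degrees C).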
TDP1 cell CPT: qHTS for Inhibitors of human tyrosyl-DNA phosphodiesterase 1 (TDP1): qHTS in cells in presence of CPT; chicken DT40 Tdp1-/-;hTDP1 cells + 20 nM CPT, ATP luminescence, 48 h; Potency, µM (doses to about 46.2 µM), hits mostly inhibitors; 12% of 420,000 active; AID 686979, 2013; note: nearly all actives have a fitted effect of over 55% in size
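Chicken DT40 Tdp1-/- cells stably complemented with human TDP1 were seeded at 400 cells/well in medium containing 20 nM camptothecin, exposed to pin-transferred compounds, and grown at 37 °C for at least 48 hr. Viability was read as ATP luminescence.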
IL-1B inflam inh: qHTS for Inhibitors of Inflammasome Signaling: IL-1-beta AlphaLISA Primary Screen. THP-1 LPS/ATP IL-1B secretion, AlphaLISA, 16 h; active compounds read low. activity change, % at 57.5 µM. 4.7% of 360,000 active. AID 743279, 2014; in the data active = activity change below about -50%; inconclusive = mostly about -30% to -49%
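THP-1 cells pretreated 1 hr with compounds (up to 57.5 uM final), then stimulated with LPS (250 ng/mL final) plus ATP (1.25 mM final); secreted IL-1B measured by AlphaLISA after 16 hr, decreased signal indicating inhibition.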
TDP1 cell noCPT: qHTS for Inhibitors of human tyrosyl-DNA phosphodiesterase 1 (TDP1): qHTS in cells in absence of CPT; DT40 Tdp1-/- hTDP1 cells, no CPT, ATP luminescence, 48 h; Potency, µM (series often up to 46.2 µM), usual class: inhibitors; 15% of 420,000 active; AID 686978, 2013; note: nearly all actives have a fitted effect of over 55% in size
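Chicken DT40 Tdp1-/- cells complemented with human TDP1, screened without camptothecin (DMSO vehicle only), 400 cells/well. Compounds pin-transferred, cells incubated at 37 °C for at least 48 hr. Growth read as ATP-dependent luminescence (CellTiter-Glo, 30 min at RT).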
Each line names hits and unclear results; the compound was inactive in the other large screens. Unless noted, calls come from the whole dose curve; as a rule, active = well fitted curve in the direction sought with a large enough effect; inconclusive = small, poorly fitted or top-dose-only effect, or another doubt; inactive = no such curve, though single readings can be large; an effect the other way counts as inactive or inconclusive.

Cc1ccc(C)c(OCc2nc3ccc(S(=O)(=O)Nc4c(C)n(C)n(-c5ccccc5)c4=O)cc3[nH]2)c1	TDP1 cell noCPT inconclusive
CCOC(=O)/C(C#N)=C\c1c(OCC)n(CC)c2ccccc12	TDP1 cell CPT inconclusive, TDP1 cell noCPT 18.4µM
C=CCNc1nc(NCc2ccccc2)c(C#N)c2c1CN(C)CC2	HT1080 IDH1KD tx inconclusive, HT1080NT lethal inconclusive, TDP1 cell CPT 18.4µM, IL-1B inflam inh inconclusive, TDP1 cell noCPT inconclusive
Cc1ccc(S(=O)(=O)N(C)CC(=O)OCC(=O)NC(c2ccccc2)c2ccccc2)cc1	none
O=C(Nc1ccc(-c2csc(Nc3ccccc3)n2)cc1)c1cccc(C(F)(F)F)c1	HT1080 IDH1KD tx inconclusive, HT1080NT lethal inconclusive, TDP1 cell CPT 2.91µM, TDP1 cell noCPT 4.11µM
CCn1c(C)c(C(C)=O)c(N2CCN(c3cccc(Cl)c3)CC2)nc1=S	TDP1 cell CPT inconclusive, TDP1 cell noCPT inconclusive
C=CCc1cccc(C=Nc2ccc(Br)cc2)c1O	none
c1ccc2nc(N3CCCC3)c(N3CCCCC3)nc2c1	TDP1 cell noCPT inconclusive
Brc1ccc2c(c1)-c1ccccc1C1=NCCN12	HT1080 IDH1KD tx 16µM, HT1080NT lethal 23µM, TDP1 cell CPT 1.5µM, IL-1B inflam inh -104, TDP1 cell noCPT 0.82µM
CCOC(=O)c1ccc(Nc2ncnc3c2cnn3C)cc1	TDP1 cell CPT inconclusive, TDP1 cell noCPT inconclusive
COc1ccc(/C=N/Nc2cc(C)nc(-n3nc(C)cc3C)n2)c(OC)c1	HT1080 IDH1KD tx 9.2µM, HT1080NT lethal inconclusive, TDP1 cell CPT 1.5µM, IL-1B inflam inh -104, TDP1 cell noCPT 1.6µM
O=C(COc1ccc(F)cc1Cl)Nc1cc(S(=O)(=O)N2CCOCC2)ccc1N1CCCCC1	TDP1 cell CPT inconclusive, IL-1B inflam inh -51, TDP1 cell noCPT inconclusive
C=CCn1c(C)c(C(C)=O)c(N2CCN(C(c3ccccc3)c3ccccc3)CC2)nc1=S	TDP1 cell CPT inconclusive, TDP1 cell noCPT 23µM
CC(=O)Nc1ccc(OCCOc2ccc(NC(C)=O)cc2)cc1	none
Cc1cc2nc(-c3ccc(OCc4ccc(F)cc4)cc3)cc(C(F)(F)F)n2n1	none (no result: HT1080 IDH1KD tx, HT1080NT lethal, IL-1B inflam inh)
Cc1noc(C)c1CSCC(=O)Nc1cc(C(F)(F)F)ccc1N1CCCCC1	TDP1 cell CPT 18µM, TDP1 cell noCPT 16µM
Cn1c(=O)c2c(nc(NCCCO)n2C/C=C/c2ccccc2)n(C)c1=O	TDP1 cell CPT 18.4µM, TDP1 cell noCPT 18.4µM
CCC(=O)N1CCc2cc(S(=O)(=O)CCC(=O)N3CCN(c4cccc(Cl)c4)CC3)ccc21	TDP1 cell CPT 21µM, TDP1 cell noCPT 9.2µM (no result: HT1080 IDH1KD tx, HT1080NT lethal, IL-1B inflam inh)
COc1ccc(OC)c(NC(=O)COc2coc(CN3CCc4ccccc43)cc2=O)c1	TDP1 cell CPT inconclusive, TDP1 cell noCPT 16µM
CN(C)c1ccc(C2CC(c3c(O)n(C4CCCCC4)c(=O)[nH]c3=O)=Nc3ccccc3S2)cc1 (stereo not drawn)	none (no result: HT1080 IDH1KD tx, HT1080NT lethal, IL-1B inflam inh)
Cc1nc2nc(NC(=O)c3ccc(C(C)(C)C)cc3)[nH]n2c(=O)c1Cc1ccccc1	none (no result: HT1080 IDH1KD tx, HT1080NT lethal, IL-1B inflam inh)
Cc1ccc(-c2n[nH]c(=S)n2/N=C/c2c(C)nn(-c3ccccc3)c2C)cc1	TDP1 cell CPT inconclusive, TDP1 cell noCPT 16.4µM
S=c1[nH]nc(-c2cccs2)n1/N=C/c1c(Cl)cccc1Cl	none
O=C(Nc1ccc(Cl)cc1)NC1CCCC1Cc1ccco1 (stereo not drawn)	HT1080 IDH1KD tx inconclusive, IL-1B inflam inh -89.4, TDP1 cell noCPT inconclusive
Cc1cc(Oc2c(C(F)(F)F)oc3c(CN4CCC(C)CC4)c(O)ccc3c2=O)cc(C)c1Cl	none (no result: HT1080 IDH1KD tx, HT1080NT lethal, IL-1B inflam inh)
CCc1ccc2c(CN(C)Cc3ccc(OC(F)F)c(OC)c3)cc(=O)oc2c1	TDP1 cell CPT 18µM, TDP1 cell noCPT inconclusive
O=C(COCc1cc(-c2ccco2)on1)Nc1cccc(O)c1	none (no result: HT1080 IDH1KD tx, HT1080NT lethal, IL-1B inflam inh)
COc1ccc(Oc2ccccc2C=O)cc1	TDP1 cell CPT 12µM, TDP1 cell noCPT 5.8µM
